Test results: PubChem BioAssay AID1159580 (chemical genetic matrix, 2015)
Where “and” joins values, the source holds several entries; their conditions need not be identical. Equal entries are not always repeated. The whole screen tested about 5,500 compounds, of which about 2,000 (36%) were called active. Not shown: some 18% with an inconclusive outcome. No stated cut-off is given here; in the data, active means normalized growth mostly below about 0.91 (no sharp cut-off); inconclusive means no clear call, values can overlap the other calls; inactive means mostly above about 0.92. This is one part of the list.

Experiment: chemical genetic growth profiling, strain panel (AID 1159580);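 further: tested at 20 µM; growth read once vehicle control cultures reached saturation at 30 °C; 1 = growth at the plate median or of vehicle wells; lower values mean less growth of the strain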
Conditions: S. cerevisiae deletion strains, growth OD

Measured: normalized growth

CC(=O)Oc1ccc2c(c1C(C)C)CCC1C(C)(C)CCC[C@]21C (stereo not given in full)
inactive: locus YAL013W, strain DEP1, hits give low values 1.02 | locus YAL021C, strain ccr4, hits give low values 0.996 | locus YAL026C, strain drs2, hits give low values 1.03 | locus YAL030W, strain snc1, hits give low values 1.01 | locus YBL061C, strain skt5, hits give low values 1.03 | locus YBR009C, strain hhf1, hits give low values 1.02 | locus YBR021W, strain FUR4, hits give low values 1.01 | locus YBR023C, strain chs3, hits give low values 1.03 | locus YBR171W, strain sec66, hits give low values 1.03 | locus YBR229C, strain ROT2, hits give low values 1.02 | locus YBR231C, strain swc5, hits give low values 1.03 | locus YBR279W, strain paf1, hits give low values 1.02 | locus YCL011C, strain gbp2, hits give low values 1.02 | locus YCL016C, strain dcc1, hits give low values 1.02 | locus YCL029C, strain bik1, hits give low values 0.997 | locus YCL061C, strain MRC1, hits give low values 1.01 | locus YCL069W, strain vba3, hits give low values 1.01 | locus YCR088W, strain abp1, hits give low values 1.02 | locus YDL005C, strain med2, hits give low values 1.02 | locus YDL035C, strain GPR1, hits give low values 1.03 | locus YDL040C, strain nat1, hits give low values 1 | locus YDL074C, strain BRE1, hits give low values 1.05 | locus YDL101C, strain DUN1, hits give low values 1.03 | locus YDL134C, strain PPH21, hits give low values 1.02 | locus YDL185W, strain tfp1, hits give low values 1 | locus YDL192W, strain arf1, hits give low values 1.01 | locus YDR001C, strain nth1, hits give low values 1.02 | locus YDR069C, strain doa4, hits give low values 1.02 | locus YDR101C, strain arx1, hits give low values 0.995 | locus YDR137W, strain rgp1, hits give low values 1.01 | locus YDR150W, strain NUM1, hits give low values 0.995 | locus YDR159W, strain sac3, hits give low values 1.06 | locus YDR162C, strain NBP2, hits give low values 1.02 | locus YDR195W, strain ref2 1.01 | locus YDR297W, strain sur2, hits give low values 1.01 | locus YDR318W, strain mcm21, hits give low values 0.996 | locus YDR334W, strain swr1, hits give low values 1.02 | locus YDR335W, strain msn5, hits give low values 1.02 | locus YDR388W, hits give low values 0.994 | locus YDR392W, strain spt3, hits give low values 0.997 | locus YDR502C, strain sam2, hits give low values 1.01 | locus YEL003W, strain gim4, hits give low values 1.02 | locus YEL037C, strain rad23, hits give low values 1.01 | locus YEL061C, strain CIN8 (second series), hits give low values 1.02 | locus YEL061C, strain CIN8, hits give low values 1.01 | locus YER015W, strain faa2, hits give low values 1.02 | locus YER016W, strain bim1, hits give low values 1.02 | locus YER110C, hits give low values 0.998 | locus YER111C, strain swi4, hits give low values 1.01 | locus YER155C, strain BEM2 (second series), hits give low values 1.04 | locus YER155C, strain BEM2, hits give low values 1.01 | locus YER167W, strain BCK2, hits give low values 1.01 | locus YFR010W, strain ubp6, hits give low values 1.04 | locus YGL078C, strain dbp3, hits give low values 1.01 | locus YGL086W, strain mad1, hits give low values 0.99 | locus YGL167C, strain pmr1, hits give low values 1.02 | locus YGL173C, strain kem1, hits give low values 1.02 | locus YGL227W, strain vid30, hits give low values 1.02 | locus YGL240W, strain doc1, hits give low values 1.02 | locus YGL248W, strain PDE1, hits give low values 1.02 | locus YGL253W, strain hxk2, hits give low values 1.03 | locus YGR135W, strain pre9, hits give low values 0.99 | locus YGR252W, strain gcn5, hits give low values 1.02 | locus YHR013C, strain ard1, hits give low values 1.04 | locus YHR027C, strain rpn1, hits give low values 1.02 | locus YHR030C, strain SLT2, hits give low values 0.969 | locus YHR079C, strain IRE1 (second series), hits give low values 0.985 | locus YHR079C, strain IRE1, hits give low values 0.973 | locus YHR094C, strain hxt1, hits give low values 1 | locus YHR129C, strain ARP1, hits give low values 1.01 | locus YHR142W, strain chs7, hits give low values 1.05 | locus YHR200W, strain rpn10, hits give low values 1 | locus YIL066C, strain RNR3, hits give low values 1.03 | locus YIL073C, strain SPO22, hits give low values 1.04 | locus YIL125W, strain kgd1, hits give low values 1 | locus YIR030C, strain dcg1, hits give low values 1 | locus YJL092W, strain hpr5, hits give low values 1.02 | locus YJL095W, strain BCK1 (second series), hits give low values 1.04 | locus YJL095W, strain BCK1, hits give low values 1.04 and 0.976 | locus YJL115W, strain asf1, hits give low values 1.04 | locus YJL129C, strain trk1, hits give low values 0.995 | locus YJL134W, strain LCB3, hits give low values 1.01 | locus YJL154C, strain vps35, hits give low values 1.01 | locus YJL164C, strain tpk1, hits give low values 1 | locus YJL166W, strain qcr8, hits give low values 1.03 | locus YJL168C, strain set2, hits give low values 0.996 | locus YJL187C, strain SWE1 (second series), hits give low values 1.02 | locus YJL187C, strain SWE1, hits give low values 1.01 | locus YJR043C, strain POL32, hits give low values 1.03 | locus YJR066W, strain TOR1, hits give low values 0.918 | locus YKL009W, strain mrt4, hits give low values 1.01 | locus YKL068W, hits give low values 0.997 | locus YKL085W, strain MDH1 (second series), hits give low values 1.01 | locus YKL085W, strain MDH1, hits give low values 1.01 | locus YKL160W, strain elf1, hits give low values 1.01 | locus YKR001C, strain vps1, hits give low values 1.01 | locus YKR026C, strain gcn3, hits give low values 1.03 | locus YKR091W, strain srl3, hits give low values 1.01 | locus YLL001W, strain dnm1, hits give low values 1 | locus YLL026W, hits give low values 1.02 | locus YLL041C, strain sdh2, hits give low values 1.02 | locus YLR027C, strain aat2, hits give low values 1.02 | locus YLR039C, strain RIC1, hits give low values 1.02 | locus YLR058C, strain SHM2, hits give low values 1.02 | locus YLR102C, strain apc9, hits give low values 0.999 | locus YLR113W, strain HOG1, hits give low values 1 | locus YLR221C, strain rsa3, hits give low values 1.02 | locus YLR258W, strain gsy2, hits give low values 1.01 | locus YLR262C, strain YPT6 (second series), hits give low values 1.01 | locus YLR262C, strain YPT6, hits give low values 1.06 | locus YLR268W, strain sec22, hits give low values 1 | locus YLR320W, strain mms22, hits give low values 1.04 | locus YLR330W, strain CHS5, hits give low values 1.01 | locus YLR342W, strain FKS1 (second series), hits give low values 1.01 | locus YLR342W, strain FKS1, hits give low values 1.02 | locus YLR357W, strain rsc2, hits give low values 1.04 | locus YLR370C, strain arc18, hits give low values 1.02 | locus YLR371W, strain rom2, hits give low values 0.99 | locus YLR384C, strain iki3, hits give low values 1.03 | locus YLR418C, strain cdc73, hits give low values 1 | locus YML016C, strain PPZ1, hits give low values 1.02 | locus YML032C, strain rad52, hits give low values 1.01 | locus YML120C, strain ndi1, hits give low values 1.01 | locus YML124C, strain tub3, hits give low values 1 | locus YMR058W, strain fet3, hits give low values 1.03 | locus YMR078C, strain ctf18, hits give low values 1 | locus YMR125W, strain sto1, hits give low values 1.03 | locus YMR129W, hits give low values 1.03 | locus YMR205C, strain PFK2, hits give low values 0.995 | locus YMR223W, strain ubp8, hits give low values 1.01 | locus YMR231W, strain pep5, hits give low values 1.01 | locus YMR263W, strain SAP30, hits give low values 1.02 | locus YMR307W, strain GAS1, hits give low values 1.02 | locus YNL067W, strain RPL9B, hits give low values 1.01 | locus YNL071W, strain lat1, hits give low values 1.01 | locus YNL128W, strain TEP1, hits give low values 1.02 | locus YNL153C, strain GIM3, hits give low values 1.02 | locus YNL183C, strain NPR1, hits give low values 0.928 | locus YNL209W, strain ssb2, hits give low values 1.02 | locus YNL233W, strain BNI4, hits give low values 1.02 | locus YNL248C, strain rpa49, hits give low values 1.02 | locus YNL250W, strain rad50, hits give low values 0.992 | locus YNL271C, strain bni1, hits give low values 0.996 | locus YNL298W, strain CLA4, hits give low values 1.01 | locus YNL307C, strain MCK1, hits give low values 1 | locus YNL322C, strain KRE1 (second series), hits give low values 1.01 | locus YNR049C, strain mso1, hits give low values 1.04 | locus YNR052C, strain pop2, hits give low values 0.995 | locus YOL012C, strain htz1 1.05 | locus YOL147C, strain pex11, hits give low values 0.999 | locus YOR001W, strain rrp6, hits give low values 1.02 | locus YOR061W, strain CKA2, hits give low values 1.02 | locus YOR069W, strain VPS5, hits give low values 1.01 | locus YOR070C, strain gyp1, hits give low values 1.02 | locus YOR080W, strain dia2, hits give low values 1.02 | locus YOR083W, strain WHI5, hits give low values 1.01 | locus YOR106W, strain vam3, hits give low values 1.02 | locus YOR136W, strain idh2, hits give low values 0.99 | locus YOR144C, strain elg1, hits give low values 0.996 | locus YOR184W, strain ser1, hits give low values 0.996 | locus YOR231W, strain MKK1, hits give low values 0.97 | locus YOR265W, strain rbl2, hits give low values 1.04 | locus YOR270C, strain vph1, hits give low values 1.01 | locus YOR290C, strain snf2, hits give low values 1 | locus YOR316C, strain cot1, hits give low values 0.998 | locus YPL051W, strain arl3, hits give low values 1.02 | locus YPL078C, strain atp4, hits give low values 1 | locus YPL106C, strain sse1, hits give low values 1.02 | locus YPL240C, strain hsp82, hits give low values 1.02 | locus YPL256C, strain CLN2, hits give low values 0.966 | locus YPR119W, strain clb2, hits give low values 0.992 | locus YPR141C, strain kar3, hits give low values 1 | locus YPR163C, strain tif3, hits give low values 0.996 | locus YPR167C, strain met16, hits give low values 0.995 | strain wtn01, hits give low values 1
